HTR5A ag: HTR5A agonists in luminescence cell assay, primary screen, counter-screen for OPRM1-OPRD1 heterodimer agonist project, full-deck HTS | 5-hydroxytryptamine receptor 5A (Homo sapiens), P47898 | cell-based | activation, % at 9.3 µM | 340,000 compounds, 0.61% hits; in the data active = activation mostly above about 9.5%, no sharp cut-off; inactive = mostly below about 7.6%;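 also: 0% = cells with vehicle only and 100% = reference agonist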
Target sequence (P47898 whole entry, looked up): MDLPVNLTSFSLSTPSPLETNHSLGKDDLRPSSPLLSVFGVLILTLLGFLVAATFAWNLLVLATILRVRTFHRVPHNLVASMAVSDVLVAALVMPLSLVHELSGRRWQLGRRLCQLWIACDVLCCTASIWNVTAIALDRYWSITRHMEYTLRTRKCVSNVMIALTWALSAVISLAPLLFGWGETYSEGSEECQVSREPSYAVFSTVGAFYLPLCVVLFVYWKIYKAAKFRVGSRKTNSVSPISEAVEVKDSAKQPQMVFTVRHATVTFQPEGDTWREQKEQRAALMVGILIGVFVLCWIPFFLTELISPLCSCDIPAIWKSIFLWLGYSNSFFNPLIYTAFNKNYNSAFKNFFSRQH
HTR5A inv ag: HTR5A inverse agonists in luminescence cell assay, primary screen, counter-screen for OPRM1-OPRD1 heterodimer inverse agonist project, full-deck HTS; 5-hydroxytryptamine receptor 5A (Homo sapiens), P47898; HTR5A cell line, inverse agonism; inhibition, % at 9.3 µM; 340,000 compounds, 0.083% hits; AID 504634, 2011; in the data active = inhibition mostly above about 23%, no sharp cut-off; inactive = mostly below about 18%;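 also: 0% = cells with DMSO and 100% = no-cell wells with DMSO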
OPRM1-OPRD1 inv: inverse agonists of MOR-DOR heterodimerization, primary screen, cell-based, luminescence. inhibition, % at 9.3 µM. 340,000 compounds, 0.21% hits. cell-based MOR-DOR heterodimer luminescence, inverse agonism. AID 504357, 2011; in the data active = inhibition above about 22%, passing the limit was not always enough;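 also: 0% = cells with DMSO and 100% = wells without cells with DMSO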
MOR-DOR ag-1: agonists of OPRM1-OPRD1 heterodimerization, primary screen, cell-based, luminescence; cells; activation, % at 9.3 µM; Mu-type opioid receptor (Homo sapiens) + Delta-type opioid receptor (Homo sapiens), …; AID 504326, 2011; 340,000 compounds, 0.3% hits;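 also: 0% = vehicle-treated cells and 100% = reference agonist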
MOR-DOR ag-2: OPRM1-OPRD1 heterodimerization promoters, counter-screen for HTR5A agonist project, cell-based, luminescence; shares compounds with HTR5A ag; U2OS counter-screen cells, complementation luminescence, 3 h; activation, % at 9.3 µM; 800 compounds, 13% hits; AID 504913, 2011
HTR5A ag confirm: HTR5A agonists, retest of hits, confirmation, cell-based, luminescence | shares compounds with HTR5A ag | HTR5A agonist cell assay | activation, % at 9.3 µM | 800 compounds, 17% hits; in the data active = activation above about 17%;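 also: 0% = cells with vehicle only and 100% = full reference agonist response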
* = called active by the depositor; nt = not tested or not shown. This is a sample that favours compounds with a hit; in the whole collection about 1.1% have one here. Rule as the data show it, unless noted: active = activation above about 18%; inactive = the rest.

SMILES	HTR5A ag	HTR5A inv ag	OPRM1-OPRD1 inv	MOR-DOR ag-1	MOR-DOR ag-2	HTR5A ag confirm
COc1ccc2[nH]cc(CCNC(=O)C3CCCCC3)c2c1	52*	-145	7	-1	-2	-7
COc1ccc(-n2c(=S)[nH]c3cc(C(=O)NCc4cccnc4)ccc3c2=O)cc1	8	-9	19	-4	nt	nt
Cc1ncsc1C(=O)N1CCCC(C(=O)c2ccc3ccccc3c2)C1 (stereo not given)	3	12	16	-3	nt	nt
O=C(Cn1cnc2c(nnn2-c2ccccc2)c1=O)N1CCOCC1	28*	-156	10	-2	6	8
COc1ccc(CN2C3CCCC2CC(NC(=O)Nc2cccc(C)c2)C3)cc1 (stereo not given)	17*	17	0	0	1	7
O=[N+]([O-])c1ccc(Sc2ccccn2)nc1	5	21	6	-1	nt	nt
COc1ccc(N2CCN(C(c3cccs3)C(C)NC(=O)c3ccco3)CC2)cc1 (stereo not given)	4	10	7	-1	nt	nt
O=C(Nc1ccccc1N1CCOCC1)c1cccc(F)c1	0	-1	9	-2	nt	nt
O=C(Nc1ccc(Cl)c(-c2nc3ccccc3[nH]2)c1)c1ccc2c(c1)OCO2	-3	7	-6	1	nt	nt
CCn1c(C)nc2cc(C(=O)N/N=C/c3ccc(O)cc3)ccc21	8	2	4	-1	nt	nt
COc1ccccc1N1CCN(C(=O)c2ccc3c(Cl)c4c(nc3c2)CCCC4)CC1	0	-13	-19	3	nt	nt
Cc1ccc2cc(CN(Cc3ccc(F)cc3)Cc3nnnn3C3CCCC3)c(=O)[nH]c2c1	-3	7	-32	5	nt	nt
O=C(CN1CCN(Cc2ccc(F)cc2Cl)C1=O)NCCc1ccccc1	16*	-46	5	-1	9	3
CCCc1ccc(C(=O)NNC(=O)c2ccc(Br)cc2)cc1	0	-1	-13	3	nt	nt
COc1ccc(C(CCN2CCCC(C)C2)c2c(OC)cc(OC)c3c(-c4ccccc4)cc(=O)oc23)cc1 (stereo not given)	23*	-66	7	-1	-1	-5
O=C(Nc1ccccc1C(=O)O)c1ccc2ccccc2n1	26*	-66	13	-3	52*	3
Cc1nc2oc3ccccc3c(=O)c2c(=O)n1Cc1ccccc1	-6	1	9	-2	nt	nt
CCOC(=O)N1CCC(NC(=O)CCC(=O)N2CCOc3ccc(C)cc32)CC1	1	0	-5	1	nt	nt
c1ccc(CCNC2=NCCCS2)cc1	20*	-54	13	-2	2	0
CC1=NN(c2ccc(C)c(C)c2)C(=O)/C1=C\C=C\c1ccc([N+](=O)[O-])o1	16*	20	-75	14	16	2
C=CCn1c(SCC(=O)NC(=O)NCc2ccco2)nc2sc(C)c(C)c2c1=O	17*	-44	-84	14	-3	-5
CCn1c(=O)c(C(=O)Nc2ncccc2O)c(O)c2ccccc21	3	-9	16	-3	nt	nt
COc1cc2nc(N(CCCN(C)C)C(=O)c3ccc(S(=O)(=O)N4CCc5ccccc5C4)cc3)sc2cc1OC	9	-22	15	-3	nt	nt
COc1cccc(CNC(=O)COC(=O)CNC(=O)c2ccc(-c3ccccc3)cc2)c1	15*	-37	5	-1	4	-2
CCOC(=O)C(=CNc1cc(OC)ccc1-n1cccc1)C(=O)OCC	16*	-43	-13	3	0	5
SMILES	HTR5A ag	HTR5A inv ag	OPRM1-OPRD1 inv	MOR-DOR ag-1	MOR-DOR ag-2	HTR5A ag confirm
O=C(NCCCO)C(=O)NCC1OCCCN1S(=O)(=O)c1cccs1 (stereo not given)	17*	-44	4	-1	0	-2
Cc1cnc2c(c1)C(=O)c1ccccc1-2	-2	9	-1	0	nt	nt
Cc1c(Cl)cccc1NC(=S)NN	-3	-2	-12	2	nt	nt
CC(C(=O)NC1C=CS(=O)(=O)C1)N1C(=O)/C(=C/c2cccc(Cl)c2)SC1=S (stereo not given)	15*	-17	1	0	38*	2
CCCNC(=O)Nc1ccc(C(F)(F)F)cc1	-4	-5	15	-3	nt	nt
COc1ccc(C2=NN(C(=O)CSc3ncccn3)C(c3ccc(C)cc3)C2)cc1 (stereo not given)	8	-10	-9	2	nt	nt
CC(C)(C)c1cc(C(=O)NNc2cc(C(F)(F)F)ccc2Cl)n(Cc2ccccc2)n1	18*	15	-89	18	12	16
CCCCCCCCCCOC(=O)Cn1c(COc2ccc(OC)cc2)[n+](C)c2ccccc21	12*	-45	-62	12	-2	-1
COc1ccc(CC(=O)Nc2ccc(-c3noc(-c4ccccc4OC)n3)cc2)cc1	23*	-58	-18	3	221*	-6
COc1cccc(-c2csc(N3CCN(C(=S)Nc4ccccc4)CC3)n2)c1	22*	-52	-18	3	-2	-7
COc1ccc2c(c1)[nH]c1c(=O)n(/N=C/C3C(C)C=C(C)CC3C)c(=O)[nH]c12 (stereo not given)	0	33	-32	7	nt	nt
Cc1cccc(/C=N/NC(=O)c2ccc(NC(=O)c3ccc(F)cc3)cc2)n1	21*	-64	-101	12	3	-1
CC(=O)c1ccc(N(CC(=O)NCC2CCCO2)C(=O)CCC(=O)Nc2cc(C)on2)cc1 (stereo not given)	14*	-26	-11	2	3	0
O=C(O)c1ccc2c(c1)N(Cc1ccccc1F)C(=O)c1ccccc1S2=O (stereo not given)	16*	-45	9	-2	0	-2
CCOC(=O)c1nn(-c2ccc(Cl)cc2C)ccc1=O	-1	5	10	-2	nt	nt
CN(C(=O)c1ccc(NC(=O)C2CCCN(C(=O)OC(C)(C)C)C2)cc1)C1CCCC1 (stereo not given)	2	-5	5	-1	nt	nt
CCOC(=O)c1c(C)oc2c1c(C(c1ccccc1)N1CCOCC1)c(O)c1ccccc12 (stereo not given)	2	-5	-10	2	nt	nt
O=C(CNc1ccc(F)cc1)N/N=C1\CCCc2ccccc21	16*	-42	-28	5	8	17*
CN1C(=O)c2cccc3c(S(=O)(=O)Nc4ccccn4)ccc1c23	1	-2	9	-2	nt	nt
O=C1C=C(c2cc(F)ccc2F)C[C@@H](c2ccc(F)cc2)C1	-1	8	-30	5	nt	nt
CN1C(=O)C2(NCCc3c2[nH]c2ccccc32)c2ccccc21 (stereo not given)	5	-14	-4	1	nt	nt
COc1ccc(S(=O)(=O)N2CCN(Cc3cc(=O)n4ccccc4n3)CC2)cc1	16*	-40	-4	1	1	-2
CC(=O)CCc1ccc(OCCCOc2cccc3cccnc23)cc1	23*	-19	-11	2	1	13
CCN(C(=O)COC(=O)C(c1ccccc1)c1ccccc1)c1c(N)n(Cc2ccccc2)c(=O)[nH]c1=O	3	-16	6	-2	nt	nt

Screening data deposited in PubChem by The Scripps Research Institute Molecular Screening Center.
